# Shown are actives, neighbours in structure and some others; about 4.2% of the full set was active somewhere.
# Mac1 fbg inh: inhibitors of CD11b/CD18 adhesion to fibrinogen, primary screen, K562 cells, luminescence; Integrin beta-2 (Homo sapiens) + Integrin alpha-M (Homo sapiens), P05107+P11215; ATPlite luminescence; Mn2+ added to activate the integrin; actives 0.54% (n = 93,000); inhibition, % at 10 µM;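 active means primary inhibition of 50% or more at 10 µM, then 40% or more on retest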
# CD11b adhes enh: enhancers of CD11b/CD18 adhesion to fibrinogen, primary screen, K562 cells, luminescence | ATPlite luminescence | activation, % at 10 µM | actives 0.07% (n = 93,000) | AID 1499, 2009;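 active means 10 µM primary screen giving 50% or more activity, confirmed by 40% or more on retest at that dose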
# Pyk2 oligo antag: antagonists of Pyk2 self-association, primary screen, Q293 cells, FERM NanoBiT luminescence, HTS. active compounds read low. Protein-tyrosine kinase 2-beta (Homo sapiens), Q14289. z-score (the deposit names both 25 µM and 10 µM). actives 0.83% (n = 99,000);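 active means Z-score of -3 or lower, scaled per plate to the spread of control and sample wells; inactive means z-score above -3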;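 further: negative z-score means lost luminescence so less FERM oligomerization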
# E coli RNAP: E. coli RNAP inhibitors, biochemical. DNA-directed RNA polymerase subunit beta (Escherichia coli (strain K12)), P0A8V2. E. coli RNA polymerase, fluorescence transcription assay. inhibition, %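 (tested at 10 µM)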. actives 0.2% (n = 62,000). AID 559, 2006; in the data active means inhibition above about 20%
# Cav32 inh: Cav3.2 calcium influx blockers – cell-based, Fluo-4 calcium fluorescence, FDSS, MLSMR library, primary screen; Voltage-dependent T-type calcium channel subunit alpha-1H (Homo sapiens), O95180; Cav3.2-expressing cells; active compounds read low; B-score at 10 µM; actives 4% (n = 100,000); AID 449739, 2010;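 active means single-dose well whose peak fluorescence ratio is a statistical outlier from its plate by either plate-standardised score or position-corrected B-score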
# Numbers stand for hits; . = inactive; / = not tested or not shown.
SMILES,Mac1 fbg inh,CD11b adhes enh,Pyk2 oligo antag,E coli RNAP,Cav32 inh
COC(=O)C1=C(c2cc3ccccc3s2)C[C@@H]2CC[C@H]1N2C(=O)NCc1ccccc1,/,/,/,/,.
COC(=O)C1=C(c2cc3ccccc3o2)C[C@@H]2CC[C@H]1N2C(=O)N1CCOCC1,/,/,/,/,.
CCC1(c2ccc(N)cc2)CCC(=O)NC1=O (stereo not given),/,/,/,/,.
CN1C(=O)/C(=C\c2ccc(N3CCCCC3)o2)C(=O)NC1=S,.,.,.,/,-4.8
O=C(COC(=O)c1cccc(O)c1)Nc1ccc(Cl)cc1C(=O)c1ccccc1,.,.,/,/,/
CN1C(=O)/C(=C/c2ccc(N3CCCCCC3)o2)C(=O)NC1=S,/,/,.,/,-4.5
COC(=O)C1=C(c2cccc(OC)c2OC)C[C@@H]2CC[C@H]1N2C(=O)N1CCC(C)CC1,/,/,/,/,.
N[C@@H]1CCCC[C@H]1N.O=C(O)C(=O)O.[Pt],/,/,/,/,.
CCOc1ccc(N2C(=O)NC(=O)/C(=C\c3ccc(N4CCCCC4)o3)C2=O)cc1,.,.,.,/,/
Cc1cccc(N2C(=O)NC(=O)/C(=C\c3cccn3-c3ccc(Cl)cc3)C2=O)c1,/,/,-3.4,/,.
CC(C)(C)n1cccc1/C=C1\C(=O)NC(=O)N(c2ccccc2)C1=O,/,/,.,/,/
CCOC(=O)N(C)c1ccc(C(O)(C(=O)OC)C(F)(F)F)cc1 (stereo not given),/,/,.,/,.
CCOC(=O)C(O)(c1ccc(N(CC)S(=O)(=O)c2ccc(C)cc2)cc1)C(F)(F)F (stereo not given),.,.,.,/,-6.2
CN1/C(=C\C=Nc2ccccc2)C(C)(C)c2ccccc21,.,.,.,/,.
COc1ccc(Oc2cc(NC(=O)c3nn(C)cc3[N+](=O)[O-])cc([N+](=O)[O-])c2)cc1,.,.,-3.7,/,.
Cn1cc(C(=O)Cc2ccccc2)c2ccccc21,.,.,/,/,/
CCCCCCCC(=O)NC(Oc1ccccc1[N+](=O)[O-])C(Cl)(Cl)Cl (stereo not given),.,.,.,/,-6.9
NC(=O)c1cn(C2OC(CO)C(O)C2O)c2ncnc(N)c12 (stereo not given),/,/,/,/,-4.7
COC(=O)C1=C(c2cc3ccccc3o2)C[C@@H]2CC[C@H]1N2C(=O)NC(C)C,/,/,/,/,.
CNc1ccc2oc(C[C@H]3O[C@@]4(CC[C@H]3C)O[C@H]([C@H](C)C(=O)c3ccc[nH]3)[C@H](C)C[C@H]4C)nc2c1C(=O)O,/,/,/,/,4.4
CCOC(C(=O)OCC(O)CN(CC)CC)(c1ccccc1)c1ccccc1 (stereo not given),.,.,.,22,.
CN1/C(=C\C=C\C2=[N+](C)c3ccc4ccccc4c3C2(C)C)C(C)(C)c2ccccc21,/,/,/,/,-5.9
CC1CC(C)CN(CC(=O)c2ccc(OC(F)F)cc2)C1 (stereo not given),.,.,/,/,/
COc1ccc(P2(=O)Nc3ccccc3N2)cc1,/,/,.,.,-2.1
CCOC(=O)C1(c2ccccc2)CCN(CCC(C#N)(c2ccccc2)c2ccccc2)CC1,/,/,/,/,-7.5
SMILES,Mac1 fbg inh,CD11b adhes enh,Pyk2 oligo antag,E coli RNAP,Cav32 inh
Cc1cc(C)n(CCOC(=O)C2C(C=C(Cl)Cl)C2(C)C)n1 (stereo not given),.,.,.,.,-6.6
CN1C(=O)C(=Cc2ccccc2Oc2ccc(Cl)cc2)C(=O)N(C)C1=O,.,.,-3.9,/,.
O=C(c1cccs1)c1cn(Cc2ccccc2Cl)c2ccccc12,.,.,.,/,-6.2
CN1CCN(S(=O)(=O)c2ccc(Cl)nc2)CC1,.,.,/,/,/
COC(=O)C1=C(c2cc3ccccc3s2)C[C@@H]2CC[C@H]1N2C(=O)NCc1ccc(F)cc1,/,/,/,/,-3.4
COC(=O)C1=C(c2cc3ccccc3s2)C[C@@H]2CC[C@H]1N2C(=O)NC1CCCCC1,/,/,/,/,.
CCN(c1ccc(C(O)(C(=O)OC)C(F)(F)F)cc1)S(=O)(=O)c1ccc(C)cc1 (stereo not given),.,.,.,/,-4.9
CC(=O)c1ccc2c(c1)C1C(Cl)C(Sc3ccccc3[N+](=O)[O-])CC1C(c1ccccc1[N+](=O)[O-])N2 (stereo not given),/,/,-3.4,/,.
COc1ccc(-n2c(=O)[nH]c3ccccc3c2=O)cc1,.,.,.,/,.
CN1C[C@H](CNC(=O)OCc2ccccc2)C[C@@H]2c3cccc4c3c(cn4C)C[C@H]21,/,/,/,.,-4.4
